In paper PMC7862700, “An all-to-all approach to the identification of sequence-specific readers for epigenetic DNA modifications on cytosine” one finds binding signal data, which are given here for one sequence.

Holding throughout (assay): DAPPL (digital affinity profiling via proximity ligation, sequencing); 10 mM Tris-HCl pH 7.5, 50 mM NaCl, 1 mM DTT, 4% glycerol, room temperature, 30 min; GST-TFs on glutathione beads, 16-mer random dsDNA library, 0.1% formaldehyde crosslink after washing; high values mean tight binding
Assay [1] concerns the target T1, FLI1 (Homo sapiens, UniProt Q01543 1-452).
T1 sequence: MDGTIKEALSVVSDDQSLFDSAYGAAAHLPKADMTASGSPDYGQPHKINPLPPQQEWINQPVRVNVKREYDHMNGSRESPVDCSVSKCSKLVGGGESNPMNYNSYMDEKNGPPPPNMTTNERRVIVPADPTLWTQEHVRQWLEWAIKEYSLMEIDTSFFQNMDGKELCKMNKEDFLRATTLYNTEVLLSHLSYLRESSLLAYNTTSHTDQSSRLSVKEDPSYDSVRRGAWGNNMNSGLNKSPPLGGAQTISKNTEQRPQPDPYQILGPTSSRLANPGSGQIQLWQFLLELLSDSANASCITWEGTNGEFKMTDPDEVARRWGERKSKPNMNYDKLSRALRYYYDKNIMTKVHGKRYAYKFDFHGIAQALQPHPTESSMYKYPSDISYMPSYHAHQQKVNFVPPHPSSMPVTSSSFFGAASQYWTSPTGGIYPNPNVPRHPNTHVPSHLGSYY
To be noted: protein: recombinant; tags: N-terminal GST; dsDNA, one strand shown. The procedure, abridged:
(§1)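 Human transcription factors were made in yeast as GST fusions, captured on glutathione beads and barcoded with DNA. With a tag-only sample included, the pool was incubated with 200 nmole of a random double-stranded 16-mer DNA library in Tris/NaCl/DTT/glycerol buffer at room temperature for 30 min, then crosslinked with 0.1% formaldehyde after washing, ligated by proximity, amplified and sequenced. For binding signal, each hexamer's read frequency for a factor is divided by its frequency for the tag-only sample.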

The target of assay [2] is T2, ELK1 (Homo sapiens, UniProt P19419 1-428).
T2 sequence: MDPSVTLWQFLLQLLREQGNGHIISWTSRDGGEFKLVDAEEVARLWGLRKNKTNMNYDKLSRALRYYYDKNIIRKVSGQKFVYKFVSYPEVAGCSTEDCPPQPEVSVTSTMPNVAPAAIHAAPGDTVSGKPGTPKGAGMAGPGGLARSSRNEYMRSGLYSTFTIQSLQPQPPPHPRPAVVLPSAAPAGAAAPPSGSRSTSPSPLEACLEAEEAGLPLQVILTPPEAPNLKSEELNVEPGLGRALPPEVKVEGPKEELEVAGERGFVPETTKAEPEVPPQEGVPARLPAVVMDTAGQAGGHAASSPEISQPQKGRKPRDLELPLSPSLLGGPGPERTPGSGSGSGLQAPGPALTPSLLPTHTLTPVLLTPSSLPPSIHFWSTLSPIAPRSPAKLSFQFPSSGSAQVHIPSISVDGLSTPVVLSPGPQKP
The conditions noted are these: protein: recombinant; tags: N-terminal GST; dsDNA, one strand shown. The procedure, abridged:
as §1

The target of assay [3] is T3, GABPA (Homo sapiens, UniProt Q06546 1-454).
T3 sequence: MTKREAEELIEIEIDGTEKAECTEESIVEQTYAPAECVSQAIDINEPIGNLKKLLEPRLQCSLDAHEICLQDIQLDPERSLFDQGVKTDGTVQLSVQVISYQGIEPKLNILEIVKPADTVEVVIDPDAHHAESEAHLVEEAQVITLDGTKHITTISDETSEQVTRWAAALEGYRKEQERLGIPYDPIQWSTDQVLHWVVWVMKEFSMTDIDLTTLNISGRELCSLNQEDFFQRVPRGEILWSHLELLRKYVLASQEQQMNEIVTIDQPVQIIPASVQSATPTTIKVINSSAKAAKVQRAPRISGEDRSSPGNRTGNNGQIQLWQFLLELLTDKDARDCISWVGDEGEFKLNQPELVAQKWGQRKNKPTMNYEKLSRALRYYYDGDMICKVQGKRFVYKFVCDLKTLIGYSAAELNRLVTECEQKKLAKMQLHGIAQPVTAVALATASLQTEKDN
To be noted: protein: recombinant; tags: N-terminal GST; dsDNA, one strand shown. The procedure, abridged: as §1

Assay [4] addresses T4, ERG (Homo sapiens, UniProt P11308 1-479).
T4 sequence: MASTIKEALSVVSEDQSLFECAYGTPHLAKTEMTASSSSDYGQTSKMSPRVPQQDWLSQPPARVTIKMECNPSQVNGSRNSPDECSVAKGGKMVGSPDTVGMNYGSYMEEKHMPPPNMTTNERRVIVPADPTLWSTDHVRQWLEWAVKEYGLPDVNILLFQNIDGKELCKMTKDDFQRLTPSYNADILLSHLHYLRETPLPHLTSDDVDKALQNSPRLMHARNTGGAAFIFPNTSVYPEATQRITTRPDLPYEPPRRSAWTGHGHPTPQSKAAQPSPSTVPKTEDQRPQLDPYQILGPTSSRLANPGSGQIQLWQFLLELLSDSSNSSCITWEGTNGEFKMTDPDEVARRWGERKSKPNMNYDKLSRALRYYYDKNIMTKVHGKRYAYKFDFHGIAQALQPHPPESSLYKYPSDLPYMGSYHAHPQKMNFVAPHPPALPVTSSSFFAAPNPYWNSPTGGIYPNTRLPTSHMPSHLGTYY
To be noted: protein: recombinant; tags: N-terminal GST; dsDNA, one strand shown. The procedure, abridged:
as §1

The target in assay [5] is ELF1 (Homo sapiens, UniProt P32519 1-619). The conditions noted are these: protein: recombinant; tags: N-terminal GST; dsDNA, one strand shown. The procedure, abridged: as §1
Sequence of ELF1 (P32519 whole entry): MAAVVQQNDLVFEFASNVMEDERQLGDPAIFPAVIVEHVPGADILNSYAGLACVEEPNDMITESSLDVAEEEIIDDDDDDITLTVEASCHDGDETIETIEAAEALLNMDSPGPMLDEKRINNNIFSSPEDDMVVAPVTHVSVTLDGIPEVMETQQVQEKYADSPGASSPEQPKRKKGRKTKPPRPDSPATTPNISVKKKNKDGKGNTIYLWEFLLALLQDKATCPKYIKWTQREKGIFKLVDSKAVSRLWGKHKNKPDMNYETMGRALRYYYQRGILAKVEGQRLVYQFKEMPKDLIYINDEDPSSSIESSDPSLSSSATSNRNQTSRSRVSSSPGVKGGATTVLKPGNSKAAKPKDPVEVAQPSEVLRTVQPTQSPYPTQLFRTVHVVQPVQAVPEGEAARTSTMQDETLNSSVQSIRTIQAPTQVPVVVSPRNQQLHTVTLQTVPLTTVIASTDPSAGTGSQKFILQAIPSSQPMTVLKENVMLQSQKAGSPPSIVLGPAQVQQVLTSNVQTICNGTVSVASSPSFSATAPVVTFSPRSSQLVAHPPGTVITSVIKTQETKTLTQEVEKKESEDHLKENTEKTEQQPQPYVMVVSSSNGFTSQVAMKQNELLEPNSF
Assay [6] addresses T5, EHF (Homo sapiens, UniProt Q9NZC4 1-300).
T5 sequence: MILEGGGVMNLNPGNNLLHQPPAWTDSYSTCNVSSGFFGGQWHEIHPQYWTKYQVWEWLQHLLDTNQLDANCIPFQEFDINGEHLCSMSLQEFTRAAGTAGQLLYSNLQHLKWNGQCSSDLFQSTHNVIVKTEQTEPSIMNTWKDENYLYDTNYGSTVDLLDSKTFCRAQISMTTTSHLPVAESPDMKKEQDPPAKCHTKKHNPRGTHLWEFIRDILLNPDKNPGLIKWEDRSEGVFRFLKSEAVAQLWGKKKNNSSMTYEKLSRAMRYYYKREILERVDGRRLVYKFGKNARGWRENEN
To be noted: protein: recombinant; tags: N-terminal GST; dsDNA, one strand shown. The procedure, abridged: as §1

Assay [7] deals with SPI1 (Homo sapiens, UniProt P17947 1-270). To be noted: protein: recombinant; tags: N-terminal GST; dsDNA, one strand shown. In outline:
as §1

Assay [8] has as its target SPIB (Homo sapiens, UniProt Q01892 1-262). To be noted: protein: recombinant; tags: N-terminal GST; dsDNA, one strand shown. The procedure, abridged:
as §1

The target of assay [9] is T6, ELK3 (Homo sapiens, UniProt P41970 1-407).
T6 sequence: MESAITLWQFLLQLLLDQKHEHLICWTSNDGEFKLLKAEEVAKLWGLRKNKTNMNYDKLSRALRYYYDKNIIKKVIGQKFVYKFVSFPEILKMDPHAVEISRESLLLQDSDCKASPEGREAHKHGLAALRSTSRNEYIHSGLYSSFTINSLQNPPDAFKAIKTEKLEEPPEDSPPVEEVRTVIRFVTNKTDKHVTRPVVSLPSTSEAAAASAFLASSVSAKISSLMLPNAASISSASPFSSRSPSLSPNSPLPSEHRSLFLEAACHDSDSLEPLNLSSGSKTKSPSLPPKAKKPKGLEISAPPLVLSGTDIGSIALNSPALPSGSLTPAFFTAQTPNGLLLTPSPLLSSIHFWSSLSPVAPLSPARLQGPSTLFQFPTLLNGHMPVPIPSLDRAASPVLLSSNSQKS
To be noted: protein: recombinant; tags: N-terminal GST; dsDNA, one strand shown. The procedure, abridged:
as §1

Assay [10] addresses T7, FEV (Homo sapiens, UniProt Q99581 1-238).
T7 sequence: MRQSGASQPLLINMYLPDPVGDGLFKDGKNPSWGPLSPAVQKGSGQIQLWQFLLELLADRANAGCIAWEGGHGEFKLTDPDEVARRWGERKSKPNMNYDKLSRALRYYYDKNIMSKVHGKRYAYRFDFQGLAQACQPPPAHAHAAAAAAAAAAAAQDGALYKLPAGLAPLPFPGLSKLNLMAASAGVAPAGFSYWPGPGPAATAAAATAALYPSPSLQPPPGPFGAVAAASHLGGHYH
The conditions noted are these: protein: recombinant; tags: N-terminal GST; dsDNA, one strand shown. In outline: as §1

Assay [11] concerns the target ETV5 (Homo sapiens, UniProt P41161 1-510). To be noted: protein: recombinant; tags: N-terminal GST; dsDNA, one strand shown. The procedure, abridged: as §1
Assay [12] addresses HSF1 (Homo sapiens, UniProt Q00613 1-529). The conditions noted are these: protein: recombinant; tags: N-terminal GST; chain copies: 3; dsDNA, one strand shown. In outline:
as §1

The target in assay [13] is T8, SPIC (Homo sapiens, UniProt Q8N5J4 1-248).
T8 sequence: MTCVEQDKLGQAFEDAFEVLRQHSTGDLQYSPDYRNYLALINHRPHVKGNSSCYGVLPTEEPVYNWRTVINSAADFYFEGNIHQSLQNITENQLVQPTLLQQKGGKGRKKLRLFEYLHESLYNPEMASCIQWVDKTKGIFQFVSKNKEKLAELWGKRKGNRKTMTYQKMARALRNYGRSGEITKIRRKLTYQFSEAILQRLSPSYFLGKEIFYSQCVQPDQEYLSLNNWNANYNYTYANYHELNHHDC
The conditions noted are these: protein: recombinant; tags: N-terminal GST; dsDNA, one strand shown. The procedure, abridged:
as §1

The target in assay [14] is ELF4 (Homo sapiens, UniProt Q99607 1-663). To be noted: protein: recombinant; tags: N-terminal GST; dsDNA, one strand shown. The procedure, abridged:
as §1

Assay [15] has as its target T9, ELK4 (Homo sapiens, UniProt P28324-2 1-405).
T9 sequence: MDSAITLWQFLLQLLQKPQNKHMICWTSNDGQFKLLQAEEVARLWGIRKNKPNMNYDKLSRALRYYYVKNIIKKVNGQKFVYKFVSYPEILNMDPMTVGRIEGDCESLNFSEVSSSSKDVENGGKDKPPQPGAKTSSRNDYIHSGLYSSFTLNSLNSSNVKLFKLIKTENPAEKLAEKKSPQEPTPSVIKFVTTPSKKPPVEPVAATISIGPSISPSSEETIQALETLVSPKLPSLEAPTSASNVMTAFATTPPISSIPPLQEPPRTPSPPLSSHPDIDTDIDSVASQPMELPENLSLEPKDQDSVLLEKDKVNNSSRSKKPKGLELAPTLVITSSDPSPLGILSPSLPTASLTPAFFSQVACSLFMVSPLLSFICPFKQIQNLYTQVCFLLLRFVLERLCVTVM
The conditions noted are these: protein: recombinant; tags: N-terminal GST; dsDNA, one strand shown. The procedure, abridged:
as §1

Assay [16] deals with T10, ETV2 (Homo sapiens, UniProt O00321 1-342).
T10 sequence: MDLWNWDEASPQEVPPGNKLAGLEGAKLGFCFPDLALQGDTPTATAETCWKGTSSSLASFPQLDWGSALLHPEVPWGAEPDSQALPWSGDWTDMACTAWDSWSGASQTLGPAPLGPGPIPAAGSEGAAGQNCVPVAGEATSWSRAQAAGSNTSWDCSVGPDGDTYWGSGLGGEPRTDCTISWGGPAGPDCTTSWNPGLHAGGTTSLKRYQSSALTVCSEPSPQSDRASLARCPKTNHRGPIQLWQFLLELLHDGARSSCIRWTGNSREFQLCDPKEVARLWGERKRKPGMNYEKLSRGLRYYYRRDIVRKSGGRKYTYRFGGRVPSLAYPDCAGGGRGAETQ
The conditions noted are these: protein: recombinant; tags: N-terminal GST; dsDNA, one strand shown. In outline: as §1

The target of assay [17] is T11, ELF3 (Homo sapiens, UniProt P78545 1-371).
T11 sequence: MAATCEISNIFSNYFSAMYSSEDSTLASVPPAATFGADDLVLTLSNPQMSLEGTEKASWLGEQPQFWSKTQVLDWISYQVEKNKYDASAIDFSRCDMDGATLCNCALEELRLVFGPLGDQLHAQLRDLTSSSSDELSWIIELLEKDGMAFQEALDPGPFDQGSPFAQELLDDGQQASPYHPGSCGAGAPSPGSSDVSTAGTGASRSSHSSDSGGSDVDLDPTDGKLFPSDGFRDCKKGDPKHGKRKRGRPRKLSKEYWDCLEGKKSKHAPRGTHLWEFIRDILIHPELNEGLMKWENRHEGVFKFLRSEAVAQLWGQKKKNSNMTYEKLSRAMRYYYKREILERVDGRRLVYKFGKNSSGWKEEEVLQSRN
The conditions noted are these: protein: recombinant; tags: N-terminal GST; dsDNA, one strand shown. In outline:
as §1

The target of assay [18] is ETV1 (Homo sapiens, UniProt P50549 1-477). To be noted: protein: recombinant; tags: N-terminal GST; dsDNA, one strand shown. The procedure, abridged: as §1
Sequence of ETV1 (P50549 whole entry): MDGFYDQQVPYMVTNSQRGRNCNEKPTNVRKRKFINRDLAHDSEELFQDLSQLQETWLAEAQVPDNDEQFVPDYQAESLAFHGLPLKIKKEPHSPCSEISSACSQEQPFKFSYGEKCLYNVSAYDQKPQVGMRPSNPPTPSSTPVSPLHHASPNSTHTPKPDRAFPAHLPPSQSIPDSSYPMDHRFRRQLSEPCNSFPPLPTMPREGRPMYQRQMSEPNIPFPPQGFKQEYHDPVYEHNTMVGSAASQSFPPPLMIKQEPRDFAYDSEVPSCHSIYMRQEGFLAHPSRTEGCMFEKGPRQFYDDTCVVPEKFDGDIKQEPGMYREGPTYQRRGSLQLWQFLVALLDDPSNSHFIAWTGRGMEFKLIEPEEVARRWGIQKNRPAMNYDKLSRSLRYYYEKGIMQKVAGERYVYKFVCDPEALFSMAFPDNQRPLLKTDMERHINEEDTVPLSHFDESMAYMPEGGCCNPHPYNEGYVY

Sequence of ETV5 (P41161 whole entry): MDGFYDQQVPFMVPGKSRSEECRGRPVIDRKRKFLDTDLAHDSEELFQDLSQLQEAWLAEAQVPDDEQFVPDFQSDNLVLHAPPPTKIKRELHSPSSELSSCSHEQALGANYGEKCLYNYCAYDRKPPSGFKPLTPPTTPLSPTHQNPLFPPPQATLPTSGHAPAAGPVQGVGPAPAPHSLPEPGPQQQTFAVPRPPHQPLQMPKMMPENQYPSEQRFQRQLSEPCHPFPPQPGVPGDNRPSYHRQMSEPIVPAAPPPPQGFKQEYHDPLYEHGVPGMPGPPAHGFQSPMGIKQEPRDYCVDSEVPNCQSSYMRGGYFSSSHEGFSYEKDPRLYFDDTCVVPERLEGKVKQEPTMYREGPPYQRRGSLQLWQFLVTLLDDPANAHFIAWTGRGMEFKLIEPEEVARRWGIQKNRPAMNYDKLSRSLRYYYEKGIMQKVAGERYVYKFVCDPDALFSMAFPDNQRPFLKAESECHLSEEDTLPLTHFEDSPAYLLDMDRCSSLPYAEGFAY
Sequence of HSF1 (Q00613 whole entry): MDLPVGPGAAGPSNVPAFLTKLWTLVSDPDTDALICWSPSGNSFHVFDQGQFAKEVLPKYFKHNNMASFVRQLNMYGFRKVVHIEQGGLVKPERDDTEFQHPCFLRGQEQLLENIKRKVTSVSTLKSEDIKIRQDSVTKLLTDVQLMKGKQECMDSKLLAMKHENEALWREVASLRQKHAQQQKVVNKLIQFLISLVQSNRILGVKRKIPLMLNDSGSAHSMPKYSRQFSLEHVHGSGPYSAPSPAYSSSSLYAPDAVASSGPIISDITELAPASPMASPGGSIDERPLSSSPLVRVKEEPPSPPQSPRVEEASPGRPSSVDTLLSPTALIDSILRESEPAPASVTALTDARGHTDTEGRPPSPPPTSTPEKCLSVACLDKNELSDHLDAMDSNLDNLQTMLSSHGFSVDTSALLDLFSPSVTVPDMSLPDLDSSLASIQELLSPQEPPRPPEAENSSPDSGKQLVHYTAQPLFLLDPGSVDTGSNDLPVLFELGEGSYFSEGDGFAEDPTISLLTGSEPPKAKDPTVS
Sequence of SPIB (Q01892 whole entry): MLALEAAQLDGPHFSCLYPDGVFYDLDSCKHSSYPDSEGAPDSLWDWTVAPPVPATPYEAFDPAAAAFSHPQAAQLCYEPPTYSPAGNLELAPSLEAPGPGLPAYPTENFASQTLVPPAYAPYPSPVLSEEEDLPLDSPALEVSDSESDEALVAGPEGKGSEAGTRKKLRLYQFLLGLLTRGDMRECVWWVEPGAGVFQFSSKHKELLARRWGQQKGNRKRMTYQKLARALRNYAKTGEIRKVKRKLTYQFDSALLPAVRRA
Sequence of ELF4 (Q99607 whole entry): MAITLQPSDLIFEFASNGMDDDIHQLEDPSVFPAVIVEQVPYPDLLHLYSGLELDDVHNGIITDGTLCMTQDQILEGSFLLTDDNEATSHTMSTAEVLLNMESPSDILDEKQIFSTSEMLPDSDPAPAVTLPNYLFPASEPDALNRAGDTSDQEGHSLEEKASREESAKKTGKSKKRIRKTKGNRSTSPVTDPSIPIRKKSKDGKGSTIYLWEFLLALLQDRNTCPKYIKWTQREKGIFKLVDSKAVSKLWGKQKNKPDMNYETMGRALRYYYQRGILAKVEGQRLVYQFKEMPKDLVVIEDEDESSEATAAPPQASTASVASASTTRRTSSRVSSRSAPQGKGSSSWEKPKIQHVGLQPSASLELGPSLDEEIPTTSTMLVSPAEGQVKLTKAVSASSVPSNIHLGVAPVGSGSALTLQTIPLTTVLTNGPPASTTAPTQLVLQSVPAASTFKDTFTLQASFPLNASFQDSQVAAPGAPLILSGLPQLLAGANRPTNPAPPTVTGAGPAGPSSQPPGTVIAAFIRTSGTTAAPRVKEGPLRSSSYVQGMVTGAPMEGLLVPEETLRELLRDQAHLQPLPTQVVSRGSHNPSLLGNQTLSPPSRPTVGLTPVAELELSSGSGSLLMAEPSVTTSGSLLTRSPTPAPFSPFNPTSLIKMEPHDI

Regarding TGGCAC, the binding signal in assay [1] was 1.19 fold enrichment (6-mer frequency, TF over GST control); in assay [2], 1.23 fold enrichment (6-mer frequency, TF over GST control); in assay [3], 1.15 fold enrichment (6-mer frequency, TF over GST control); in assay [4] it was 1.27 fold enrichment (6-mer frequency, TF over GST control); in [5], 1.09 fold enrichment (6-mer frequency, TF over GST control); in [6] it was 1.26 fold enrichment (6-mer frequency, TF over GST control). In addition, the binding signal in assay [7] was 1.14 fold enrichment (6-mer frequency, TF over GST control); in assay [8], 1.18 fold enrichment (6-mer frequency, TF over GST control); in assay [9] it was 1.17 fold enrichment (6-mer frequency, TF over GST control); in assay [10], 1.31 fold enrichment (6-mer frequency, TF over GST control); in assay [11], 1.18 fold enrichment (6-mer frequency, TF over GST control); in assay [12] it was 1.03 fold enrichment (6-mer frequency, TF over GST control). Also, the binding signal in [13] is 1.24 fold enrichment (6-mer frequency, TF over GST control); in assay [14], 1.25 fold enrichment (6-mer frequency, TF over GST control); in [15], 1.12 fold enrichment (6-mer frequency, TF over GST control); in assay [16], 1.24 fold enrichment (6-mer frequency, TF over GST control); in assay [17], 1.18 fold enrichment (6-mer frequency, TF over GST control); in assay [18], 1.11 fold enrichment (6-mer frequency, TF over GST control).
